Records with an inconclusive call do not appear. Where a call stands in place of a potency, no number is given. The source made the active and inactive calls. Calls follow the shape of the dose curve; as a rule, active = well fitted cell-killing curve with a large enough effect; inconclusive = small, poorly fitted or top-dose-only effect, or effect the other way; inactive = flat fitted curve, though single readings scatter.
The compounds below were run on HeLa (assay: Primary qHTS to identify gynecologic anti-cancer compounds using libraries of approved drugs and bioactive compounds (AID 1345084; also: nearly all actives have a fitted effect of over 55% in size)). Conditions: Gynecologic cancer cell panel viability, ATPlite luminescence, 48 h; series mostly up to 57.5 µM.
Excerpt: National Center for Advancing Translational Sciences [NCATS] Assay Overview: Chemotherapeutic drug responses vary from cancer to cancer and from patient to patient. These variations could be caused by a number of factors including patient genomic background, tumor mutations, tumor heterogeneity, and aspects of drug treatment. Chemotherapeutic drug resistance is also a common issue and can lead to ineffective treatment and patient death. Here we have profiled the cell killing effects of thousands of compounds to characterize the responses in three gynecological cancers, identify cancer-selective compounds, and understand the diversity of responses to these compounds from pan-cancer suppressors to single cell line selective compounds. In this assay, we screened a 7,914 compound drug library that included approved drug and bioactive compounds in six ovarian, three cervical, and […] placental cancer cell lines using the ATPlite assay for cell viability. […] The cervical cancer cell lines included HeLa, Ca Ski, and C-33 A. The placental cancer cell lines included JEG-3. HEK 293T cells were used as the control cell line to determine the selectivity index. ATPlite is a luminescence based assay reliant on the conversion of a luciferase substrate to light in the presence of ATP. As a cytotoxic compound will suppress growth and decrease the number of cells, the concentration of ATP will decrease, and less light signal will be detected in the well.
Assay Protocol Summary: 1,000 cells in 4 uL of media were dispensed into white, solid bottom 1536-well plates using a Multidrop Combi (Thermo Scientific). The Assay plates were incubated for 16 hours at 37 C with 5% CO2 in assay plates, followed by the addition of 23 nL of DMSO or drug dissolved in DMSO. Each compound was assayed in five concentrations (0.092, 0.46, 2.3, 11.5, and 57.5 uM), using the automated Wako 1536 Pin Tool workstation and incubated at 37 C with 5% CO2 48 hours. 4 uL of ATPlite, the ATP monitoring reagent, was then added to the each well of the assay plates using the Multidrop Combi reagent dispenser followed by incubation for 15 minutes at room temperature. The resulting luminescence was measured using the ViewLux plate reader.
Potency is read from the fitted curve at half-maximal effect.

SMILES | Potency | activity change, negative = cytotoxicity
CCCCOCCOCCOCc1cc2c(cc1CCC)OCO2 | inactive | 
O=c1[nH]c(=O)n([C@H]2C[C@H](O)[C@@H](CO)O2)cc1Br | inactive | 
C[C@]12CCC(=O)C=C1CC[C@@H]1[C@@H]2CC[C@@]2(C)[C@H]1CC[C@]2(O)C(=O)CO | inactive | 
FC(F)(F)c1ccccc1-n1ccnc1 | inactive | 
Nc1nc(N)c2nc(-c3ccccc3)c(N)nc2n1 | inactive | 
CC(C)NNC(=O)c1ccncc1 | inactive | 
Cc1nc2sccn2c(=O)c1CCN1CCC(=C(c2ccc(F)cc2)c2ccc(F)cc2)CC1 | inactive | 
O=C(O)CN(CCOCCOCCN(CC(=O)O)CC(=O)O)CC(=O)O |  | 11.5% [at 0.462 µM] (inactive)
c1ccc2c(c1)CCCC2C1=NCCN1 (stereo not given) | inactive | 
C[N+](C)(C)CCCCCCCCCC[N+](C)(C)C | inactive | 
C[C@]12CCC(=O)C=C1CC[C@@H]1[C@@H]2C(=O)C[C@@]2(C)[C@H]1CC[C@]2(O)C(=O)CO | inactive | 
CC1=C(C)C(=O)C(CCCCC#CCCCC#CCO)=C(C)C1=O | inactive | 
NC(=O)c1cn(Cc2c(F)cccc2F)nn1 | inactive | 
Nc1c2c(nc3ccccc13)CCCC2O (stereo not given) | inactive | 
CCN(CC)CCNC(=O)c1ccc(NC(C)=O)cc1 | inactive | 
CN1C[C@H](C(=O)N[C@]2(C)O[C@@]3(O)[C@@H]4CCCN4C(=O)[C@H](Cc4ccccc4)N3C2=O)C[C@@H]2c3cccc4[nH]cc(c34)C[C@H]21 | inactive | 
NS(=O)(=O)c1cc2c(cc1Cl)NC(C1CC3C=CC1C3)NS2(=O)=O (stereo not given) | inactive | 
C[C@]12CC[C@@H]3c4ccc(O)cc4C[C@@H](CCCCCCCCCS(=O)CCCC(F)(F)C(F)(F)F)[C@H]3[C@@H]1CC[C@@H]2O (stereo not given in full) | inactive | 
CCO/C([O-])=N/c1c[n+](N2CCOCC2)no1 | inactive | 
CN1C(=O)CC[C@H]1c1cccnc1 | inactive | 

SMILES | Potency | activity change, negative = cytotoxicity
OCCN1CCN(CC/C=C2/c3ccccc3Sc3ccc(C(F)(F)F)cc32)CC1 | inactive | 
CC(N=C(NC#N)Nc1ccncc1)C(C)(C)C (stereo not given) | inactive | 
COc1ccc([C@@H]2Sc3ccccc3N(CCN(C)C)C(=O)[C@@H]2OC(C)=O)cc1 | inactive | 
CCCCNc1c(C(=O)OCC)c(C)nc2c1cnn2CC | inactive | 
CN(C)C(=O)Oc1cccc([N+](C)(C)C)c1 | inactive | 
COc1ccc2c(c1OC)C(=O)O[C@@H]2[C@H]1c2c(cc3c(c2OC)OCO3)CCN1C | inactive | 
COc1ccc(CN(CCN(C)C)c2ccccn2)cc1 | inactive | 
NC(N)=NC(=O)Cc1c(Cl)cccc1Cl | inactive | 
NC(=O)N1c2ccccc2C=Cc2ccccc21 | inactive | 
CCn1cc(C(=O)O)c(=O)c2cc3c(cc21)OCO3 | inactive | 
C[n+]1cc2c3c(ccc2c2ccc4cc5c(cc4c21)OCO5)OCO3 | 8.91 µM (active) | 
N[C@@H](COP(=O)(O)O)C(=O)O | inactive | 
CCNC(=O)N1CCN(CCCC(c2ccc(F)cc2)c2ccc(F)cc2)CC1 | inactive | 
CC(C)NCC(O)c1cc(O)cc(O)c1 (stereo not given) | inactive | 
CC(=O)OC(C)C[N+](C)(C)C (stereo not given) | inactive | 
CN1CCN(C2=Nc3ccccc3Oc3ccc(Cl)cc32)CC1 | inactive | 
CC(C)(Oc1ccc(CCNC(=O)c2ccc(Cl)cc2)cc1)C(=O)O | inactive | 
O=C(O)CP(=O)(O)O | inactive | 
CC(=O)[C@]1(O)Cc2c(O)c3c(c(O)c2[C@@H](O[C@H]2C[C@H](N)[C@H](O)[C@H](C)O2)C1)C(=O)c1ccccc1C3=O | 7.08 µM (active) | 
OC(CCN1CCCCC1)(c1ccccc1)C1CCCCC1 (stereo not given) | inactive | 
